The results in this text go back to ChEMBL document CHEMBL4513216, “Probing the Open Global Health Chemical Diversity Library for Multistage-Active Starting Points for Next-Generation Antimalarials” (ACS Infect Dis, 2020).

Molecules are shown by their SMILES. The whole screen tested about 69,000 compounds, of which about 8,600 (12%) showed an effect of 50% or more. Only a selection was taken, and strong results are over-represented in it overall.

The subject of the assay is Plasmodium berghei. The experiment in a line: Screen against P. berghei liver stage (PbLuc), transformed with Luciferase, at 10uM. Particulars: tested at 10 uM. Type of assay: functional, HepG2.
With `CC(=O)N1CCC(c2ccnc(Nc3cc(C(F)(F)F)ccn3)n2)C1` (stereo not given), the INHIBITION turned out to be 2.55%.

Turning to `Cc1nc(CN2CCCN(c3nccs3)CC2)no1`, the INHIBITION is -63.3%. With `Cc1ccccc1CCCN(Cc1ccccn1)S(C)(=O)=O` the figure was 51%; with `N#Cc1c(Cl)nsc1NCc1cccnc1OC1CCCC1`, 85.9%; with `CNC(=O)COC(=O)c1cccc(-n2ccc(C(F)(F)F)n2)c1`, 40.6%. On to `Cc1n[nH]c(C2CN(C(=O)COCC(F)(F)F)CCO2)n1` (stereo not given), for which the INHIBITION amounted to 32.2%. With `COC1COC2(CCN(Cc3ccc4c(c3)OCO4)CC2)C1` (stereo not given) the figure was -39.3%; with `CCCNC(=O)c1[nH]nc(C2CC2)c1Br`, -59.9%; with `Cc1nnc(CN2CCCC2c2ccc(C(C)(C)C)cc2)o1` (stereo not given), 38.8%. Take `Cc1cccc(C(C(=O)N(C)CCc2cn[nH]c2)N(C)C)c1` (stereo not given): the INHIBITION is recorded as 42.6%. Consider `CCn1ccnc1CN1CCN(CCOc2cccc(C#N)c2)CC1`, for which the INHIBITION is given as 23.2%. In the case of `CCCN(CCc1ccccn1)C(=O)Cn1cnnn1` it was -17.8%; in that of `CN(C)CCOCC1CN(Cc2ccc(F)cc2)Cc2nnn(C)c21` (stereo not given), 33.2%; in that of `COCCN1CCCn2c(nc(CNS(C)(=O)=O)cc2=O)C1`, 25.8%. For the compound `Cc1cc(C)n(CC2CCCN2C(=O)c2ccc3ccccc3n2)n1` (stereo not given), the INHIBITION was 21%. Take `Cc1nnc(NC(=O)NCc2ccc(F)cc2)s1`: the INHIBITION was found to be -162%. In the case of `Cc1cc(CN2CCCC(Cn3cncn3)C2)no1` (stereo not given), the INHIBITION is 3.73%. In the case of `Cc1cc(C)n(CC2CN(Cc3noc(C)n3)CCO2)n1` (stereo not given) it was 5.7%. For the compound `CCC(CC)C(=O)N1CCC2(C1)CN(c1ccccc1)C(=O)CN2C` (stereo not given), the INHIBITION was 28.4%. In the case of `Cc1nc(CN2CCC(NS(C)(=O)=O)CC2)co1` it was 34%; in that of `COCC1CC2(CCN(Cc3ccccn3)CC2)CN1c1ncccn1` (stereo not given), 8.67%; in that of `COc1cc(NC(=O)NCC2CCCO2)cc(OC)c1OC` (stereo not given), 29.8%. With `N#Cc1cnc2cc(F)cc(F)c2c1NC1CCN(CC(N)=O)CC1` the figure was -71.1%. For the compound `Cc1cc(C(F)(F)F)c2c(=O)n(Cc3ccon3)n(C)c2n1`, the INHIBITION was determined as 14.3%. With `O=C(C1CCOCC1)N1CC[C@@H](O)[C@@H]1Cc1ccncc1` the figure was -2.35%. With `O=C(NC[C@@H]1C[C@@H]2CN(C(=O)CO)C[C@H]2O1)c1ccsc1` the figure was 52.1%; with `Nc1cc(N2CCC(c3cc(Cc4ccccc4)n[nH]3)CC2)ccn1`, 75.4%; with `O=C(NC1CCCC1)c1ccc(C2CCCNC2)nc1` (stereo not given), -17.7%. With `O=C(O)c1ccccc1-c1cnc(CNC(=O)C2CCOCC2)nc1` the figure was -17.35%; with `CN(C)CCCn1cnc2cc(NC(=O)c3n[nH]c4c3CCC4)ccc21`, 10.1%; with `Cc1cc(CN(C)CC2CCCCC2)no1`, 23.1%.

For `CCC(CO)N(Cc1ccsc1)CC1CC1` (stereo not given), the INHIBITION is 50.7%. With `CC(O)c1cn(CC2CCN(C(=O)c3cscn3)CC2)nn1` (stereo not given) the figure was 30.3%; with `CN(C)c1ccc(C(=O)Nc2ccn(CC(N)=O)n2)cn1`, -15%; with `CCS(=O)(=O)N1Cc2ccccc2CC1C(=O)OCc1cc(C)no1` (stereo not given), 60.2%. Take `Cc1nc(Cc2ccc(F)cc2)cc(C2COCCN2)n1` (stereo not given): the INHIBITION is recorded as 35.305%.

With `CS(=O)(=O)NCC(=O)NC1CCCN(c2ccccn2)C1` (stereo not given), the INHIBITION is 7.605%.

As to `Cc1cc(C(=O)N2CC[C@@H](O)[C@@H]2Cc2ccccc2)no1`, the INHIBITION is listed as 2.58%. In the case of `CN(C)C(=O)CC1CC2(CCN(Cc3cccs3)CC2)c2ccccc21` (stereo not given), the INHIBITION is on record as 45.2%.

`CC(C)c1noc(CCC(=O)NC(C)c2nnc3n2CCCCC3)n1` (stereo not given): the INHIBITION is recorded as 11.8%. In the case of `c1ccc(NCCn2cc(C3CCCNC3)nn2)cc1` (stereo not given) it was 56.6%. `O=C(C[C@@H]1COC[C@H]2CN(CC3CC3)C[C@@H]12)NCc1cccnc1`: the INHIBITION is recorded as 53.4%.

In the case of `Cc1nn(C)c(C)c1CN(C)c1nc(C2CCCC2)nc2c1cnn2C`, the INHIBITION is recorded as 42.6%. In the case of `Cc1cccc(OCCC(=O)N2CCN(CC(=O)NC3CC3)CC2)c1C` it was 33.8%; in that of `Cc1ncc(-c2ccnc(N3CC[C@H](O)C3)n2)c(-c2cccnc2)n1`, -13.7%. Turning to `CCCN1CCN(S(=O)(=O)c2ccccc2OC)[C@H]2CS(=O)(=O)C[C@H]21`, the INHIBITION is 65.7%. With `OC(CN1CCN(Cc2ccc(F)c(F)c2)CC1)C1CC1` (stereo not given) the figure was -48.4%; with `CCC(=O)NCC(=O)Nc1c(C)cnn1Cc1cc(F)ccc1F`, 44.2%; with `Cc1nn(C)c2cn(CC(=O)N3CCc4ccccc4C3)nc12`, 8.49%. In the case of `O=C(c1ccc2c(c1)OCO2)N1CCCC(n2ccnc2)C1` (stereo not given), the INHIBITION is recorded as -9.37%. In the case of `CCN(C(=O)CN1CCCC1c1cc(C)no1)c1ccccc1C` (stereo not given), the INHIBITION was determined as 62.4%. Take `CSCc1cc(F)ccc1CNCc1ccncc1`: the INHIBITION was determined as 24.2%. As to `O=C(Cn1ccc2ccccc21)Nc1cc(N2CCCC2)ncn1`, the INHIBITION is given as 27.5%.

Take `CC(C)S(=O)(=O)NC(=O)CC(c1ccccc1)C(F)(F)F` (stereo not given): the INHIBITION came to 31.3%.

With `CN(CCc1ccccn1)C(=O)CCC1CCCN(S(C)(=O)=O)C1` (stereo not given), the INHIBITION worked out at 15.3%.
